Data taken from the supplement of paper PMC6555819.

What was measured:
Assay in all cases: PBM binding z-score (relative to random genomic background probes); higher = stronger binding; sequences stand for … in GC…GCGATTGACAGCGTAGAATGAAGG
[1] = tested on: PPARg:RXRa DBDmut IVT, anti-RXR (DBD mutation: RXRa K156A/R161A, NR concentration 270 nM, RXRa partner concentration 90 nM)
How it was run: (§1)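 Binding z-scores take random background probes as their reference. They come from custom Agilent 4×180K protein-binding microarrays incubated 1 h with ligand-free nuclear receptor dimers, with antibodies against each partner (one per run) detecting binding. Scanned fluorescence was regression-normalized.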

[2] = tested on: PPARg:RXRa IVT, anti-PPARg (NR concentration 270 nM, RXRa partner concentration 90 nM)
How it was run: as §1

[3] = tested on: PPARg DBDmut:RXRa IVT, anti-PPARg (DBD mutation: PPARg1 K132A/R137A, NR concentration 270 nM, RXRa partner concentration 90 nM)
How it was run: as §1

[4] = tested on: PPARg DBDmut IVT, anti-PPARg (DBD mutation: PPARg1 K132A/R137A, NR concentration 270 nM)
How it was run: as §1

[5] = tested on: PPARg homodimer (NR concentration 180 nM)
How it was run: as §1

[6] = tested on: PXR:RXRa (NR concentration 270 nM, RXRa partner concentration 90 nM)
How it was run: as §1

[7] = tested on: PXR homodimer (NR concentration 270 nM)
How it was run: as §1

[8] = tested on: RARa:RXR (NR concentration 270 nM, RXRa partner concentration 90 nM)
How it was run: as §1

[9] = tested on: RARa homodimer (NR concentration 270 nM)
How it was run: as §1

[10] = tested on: RARb:RXRa (NR concentration 270 nM, RXRa partner concentration 90 nM)
How it was run: as §1

| Sequence | PBM binding z-score [1] | PBM binding z-score [2] | PBM binding z-score [3] | PBM binding z-score [4] | PBM binding z-score [5] | PBM binding z-score [6] | PBM binding z-score [7] | PBM binding z-score [8] | PBM binding z-score [9] | PBM binding z-score [10] |
| --- | --- | --- | --- | --- | --- | --- | --- | --- | --- | --- |
| GCGACTGGGGCATCAGCAGGTTACAATAACTTAA | 3.24 | 3.27 | -0.414 | -0.53 | 0.365 | 0.0826 | -0.126 | 0.651 | -0.54 | 0.753 |
| CTACCAAGGTGTACAAGGTCGTTGATTACTATTC | 0.458 | 0.771 | 0.278 | 0.0269 | 0.61 | 1.61 | 1.18 | 1.47 | 0.124 | 0.901 |
| ATCTCTAGGTAAAGATAGTTCAGTGTATGCAAAT | 1.71 | 1.89 | 0.591 | 1.15 | 1.3 | 1.32 | 0.866 | 1.11 | 0.968 | 0.53 |
| GTACCAAGGTGAATAGCTCGTTGATGAGTAGGCG | 1.55 | 1.7 | -0.0388 | -0.301 | -0.135 | -0.403 | -0.283 | -0.0864 | -0.272 | 0.887 |
| GCTAGTTGGTCAGTAGAAGGTCACACACCGGTCG | 1.12 | 2.07 | -0.208 | 0.144 | 2.88 | 3.18 | 1.11 | 3.73 | 0.845 | 3.19 |
| CCAGACAGGTGATAAGGTAACTCAGCCTCGATTA | 0.812 | 0.261 | 0.0987 | -0.29 | 1.14 | -0.0216 | 0.227 | 0.472 | 0.984 | 0.359 |
| GATGCTAGGTCAACTGATGGTCAGCTAAAGCTCG | 3.82 | 3.75 | -0.0408 | -0.329 | 1.48 | 1.45 | -0.415 | 2.58 | -0.157 | 4.11 |
| CCGACTGGGGCACGGTTACCATAACGCACAGCCA | 3.83 | 4.42 | -0.407 | -0.566 | 0.044 | -0.353 | -0.44 | -0.139 | -0.261 | 1.06 |
| ACAGACAGGTGAGTGAAGGTAACGCAGCTGGACG | 0.361 | 1.04 | -1.24 | -0.822 | -0.463 | -0.245 | -0.327 | 0.359 | -0.195 | 0.702 |
| GCGACTGGCGCATCAGCAGGTTACCATAACTTAA | -0.575 | -0.748 | -1.28 | -1.31 | -0.552 | -0.518 | -0.619 | -0.34 | -0.992 | -1.03 |
| GTACCAAGGTGAATAGATCGTTGATGAGTAGGCG | 1.62 | 1.74 | 0.415 | 0.448 | 0.785 | -0.0465 | -0.049 | 0.221 | 0.712 | 1.13 |
| CCTGATAGGTCAATGGTCAGCTAAAGCAGCTCGC | 3.36 | 3.31 | -0.515 | -0.301 | 2.74 | 2.07 | 0.0154 | 2.95 | 0.334 | 4.06 |
| AGAATGAGGTTAGTAAGATCAGGGAATTGCGGTC | 2.97 | 2.49 | 0.854 | -0.148 | 0.454 | 0.1 | 0.333 | 0.331 | 0.721 | 1.22 |
| CCAGACAAGTGAGAAGGTAACTCAGCCTCGATTA | 0.321 | -0.293 | -0.675 | -0.316 | 1.29 | -0.132 | 0.602 | 0.088 | 1.08 | 0.0534 |
| CCTGCTAAGTCATGGTCAGCTAATCTACAGTATG | 0.985 | -0.177 | -0.766 | -0.271 | 0.146 | -0.158 | -0.39 | -0.0535 | -0.167 | 0.586 |
| GGAACGAGGGGATTCGAGTTGATAGCATGGCGAT | 0.388 | -0.0839 | -1.62 | -0.321 | -1.3 | 0.0775 | -0.14 | -0.588 | -0.71 | -0.414 |
| ACTAGTTGGTCAGCTGAGGGCACACACAATTCGG | 0.794 | 1.19 | -0.0581 | 0.654 | 0.538 | 2.26 | 0.211 | 1.13 | -0.0752 | 1.73 |
| GCAGACAGGTGAAACGCAGGTACCTCAGGGTGGC | 0.673 | 0.204 | -1.1 | -1.9 | -1.33 | -0.784 | -0.782 | -0.474 | -1.48 | 0.346 |
| CTACCAAGGTGAACTAGGTCGTTGATTACTATTC | 3.53 | 3.8 | 0.391 | 0.182 | 0.824 | 1.4 | 0.424 | 1.61 | 0.0789 | 1.97 |
| ATACCAAGGTGATCGTCAGGTCGTTGATACTAAC | 0.522 | 1.08 | 0.616 | -0.131 | 0.369 | 1.24 | 0.399 | 1.23 | -0.256 | 1.12 |
| ACTAGCAGGCCAAGTTTGGGTCTCTCAAACAAAG | 0.491 | 0.0697 | -1.53 | -0.788 | -1.17 | -0.733 | -0.734 | -0.606 | -1.44 | 0.382 |
| CGAACTAGGTCATTGACAGGAAAGTGAATAGTAA | 7.79 | 8.25 | 2.11 | 2.92 | 1.37 | 1.37 | 0.599 | 2.02 | 0.0841 | 3.59 |
| ACTATTAGTTGTCTTAGGGCAACCGATACGACGC | 0.0563 | 0.447 | 1.35 | 1.18 | 0.545 | -0.171 | 0.0491 | -0.0308 | 0.604 | 0.618 |
| TAGCCTAGGTCATTGGGCCAGTGTAGTACGCATC | 2.97 | 4.15 | 1.07 | -0.249 | 0.874 | 1.41 | -0.395 | 2.15 | -0.103 | 3.69 |
